Test results taken from the supplement of paper PMC11732987, “Enantioselective OTUD7B fragment discovery through chemoproteomics screening and high-throughput optimisation” (Communications Chemistry, 2025).

Assays:
Test in all cases: log2 ratio of Biotin-Ahx-Ub-VS probe labelling (fragment/DMSO); higher = less target engagement (more negative = stronger competition), active = hit call of the paper (q ≤ 0.05, log2 ratio ≤ -1)
Settings in all cases: compound concentration: 200 uM; treatment time: 3 h
[1] = molecular target: T1, OTUD6B (UniProt Q8N6M0)
T1 sequence (whole entry): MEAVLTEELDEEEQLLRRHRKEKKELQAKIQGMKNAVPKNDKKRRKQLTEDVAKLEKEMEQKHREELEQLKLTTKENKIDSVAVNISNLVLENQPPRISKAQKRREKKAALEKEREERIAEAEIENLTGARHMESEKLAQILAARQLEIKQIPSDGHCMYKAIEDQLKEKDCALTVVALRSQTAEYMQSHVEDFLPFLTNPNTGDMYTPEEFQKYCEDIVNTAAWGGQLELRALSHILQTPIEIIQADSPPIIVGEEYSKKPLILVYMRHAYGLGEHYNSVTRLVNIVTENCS
Method in brief: (§1)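 HEK293T lysate, 495 µg per sample in Tris/CHAPS/IGEPAL buffer with protease inhibitors, was treated in triplicate with fragment at 200 µM or vehicle for 3 h and then with Biotin-Ahx-Ub-VS at 0.5 µM final for 1 h. Labelled DUBs were NeutrAvidin-enriched, digested with LysC and trypsin, and run by diaPASEF LC-MS/MS. Spectronaut label-free quantities were global-median-normalised, and values are average log2 fragment/vehicle ratios by unpaired t-test on proteins with ≥2 unique peptides.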

[2] = molecular target: T2, OTUD7B (UniProt Q6GQQ9)
T2 sequence (whole entry): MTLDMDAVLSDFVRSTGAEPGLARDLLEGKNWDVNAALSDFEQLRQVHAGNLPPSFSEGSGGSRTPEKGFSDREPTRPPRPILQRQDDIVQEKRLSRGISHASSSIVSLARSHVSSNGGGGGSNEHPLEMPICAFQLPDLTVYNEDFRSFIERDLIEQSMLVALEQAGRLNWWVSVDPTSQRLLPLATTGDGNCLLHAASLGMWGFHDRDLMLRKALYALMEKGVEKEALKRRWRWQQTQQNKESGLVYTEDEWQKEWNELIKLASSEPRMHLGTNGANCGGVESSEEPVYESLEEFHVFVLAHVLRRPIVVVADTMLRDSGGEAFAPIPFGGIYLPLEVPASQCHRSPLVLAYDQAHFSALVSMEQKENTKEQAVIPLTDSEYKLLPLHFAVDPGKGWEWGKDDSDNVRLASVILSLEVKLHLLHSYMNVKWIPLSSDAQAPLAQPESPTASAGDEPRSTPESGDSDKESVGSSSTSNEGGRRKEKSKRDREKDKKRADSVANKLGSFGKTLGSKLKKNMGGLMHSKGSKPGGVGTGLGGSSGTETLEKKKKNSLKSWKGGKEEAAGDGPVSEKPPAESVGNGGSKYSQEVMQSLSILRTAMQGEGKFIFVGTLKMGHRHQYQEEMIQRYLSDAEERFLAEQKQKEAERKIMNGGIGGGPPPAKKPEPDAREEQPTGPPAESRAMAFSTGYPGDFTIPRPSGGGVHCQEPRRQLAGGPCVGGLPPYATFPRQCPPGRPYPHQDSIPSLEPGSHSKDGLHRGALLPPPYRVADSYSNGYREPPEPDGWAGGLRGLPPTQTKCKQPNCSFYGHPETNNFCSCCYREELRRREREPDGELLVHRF
Method in brief: as §1

[3] = molecular target: PRPF8 (UniProt Q6P2Q9)
Method in brief: as §1

[4] = molecular target: T3, PSMD7 (UniProt P51665)
T3 sequence (whole entry): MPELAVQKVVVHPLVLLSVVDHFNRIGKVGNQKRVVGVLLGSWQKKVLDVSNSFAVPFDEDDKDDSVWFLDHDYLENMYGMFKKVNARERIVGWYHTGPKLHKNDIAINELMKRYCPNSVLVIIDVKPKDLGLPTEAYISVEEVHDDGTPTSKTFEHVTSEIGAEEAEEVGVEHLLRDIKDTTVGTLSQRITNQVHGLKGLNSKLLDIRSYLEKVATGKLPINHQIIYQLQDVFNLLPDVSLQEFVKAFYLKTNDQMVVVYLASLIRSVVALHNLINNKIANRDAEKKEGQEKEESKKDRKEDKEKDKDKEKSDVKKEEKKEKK
Method in brief: as §1

[5] = molecular target: UCHL1 (UniProt P09936)
Method in brief: as §1

[6] = molecular target: T4, UCHL3 (UniProt P15374)
T4 sequence (whole entry): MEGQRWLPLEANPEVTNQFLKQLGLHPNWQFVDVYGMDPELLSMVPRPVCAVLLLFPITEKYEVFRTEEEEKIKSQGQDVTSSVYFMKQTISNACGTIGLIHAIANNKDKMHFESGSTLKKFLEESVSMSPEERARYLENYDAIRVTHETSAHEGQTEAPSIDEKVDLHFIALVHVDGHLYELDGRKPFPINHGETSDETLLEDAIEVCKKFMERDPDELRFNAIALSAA
Method in brief: as §1

[7] = molecular target: T5, UCHL5 (UniProt Q9Y5K5)
T5 sequence (whole entry): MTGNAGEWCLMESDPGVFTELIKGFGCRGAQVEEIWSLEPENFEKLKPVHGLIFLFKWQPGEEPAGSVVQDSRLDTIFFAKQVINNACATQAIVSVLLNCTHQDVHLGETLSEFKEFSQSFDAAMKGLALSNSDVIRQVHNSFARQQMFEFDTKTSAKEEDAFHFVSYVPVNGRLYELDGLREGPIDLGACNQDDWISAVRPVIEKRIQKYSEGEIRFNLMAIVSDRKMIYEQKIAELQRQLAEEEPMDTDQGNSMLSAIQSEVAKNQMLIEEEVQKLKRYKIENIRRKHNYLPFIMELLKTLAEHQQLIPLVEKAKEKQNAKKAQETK
Method in brief: as §1

[8] = molecular target: USP10 (UniProt Q14694)
Method in brief: as §1

[9] = molecular target: T6, USP15 (UniProt Q9Y4E8)
T6 sequence (whole entry): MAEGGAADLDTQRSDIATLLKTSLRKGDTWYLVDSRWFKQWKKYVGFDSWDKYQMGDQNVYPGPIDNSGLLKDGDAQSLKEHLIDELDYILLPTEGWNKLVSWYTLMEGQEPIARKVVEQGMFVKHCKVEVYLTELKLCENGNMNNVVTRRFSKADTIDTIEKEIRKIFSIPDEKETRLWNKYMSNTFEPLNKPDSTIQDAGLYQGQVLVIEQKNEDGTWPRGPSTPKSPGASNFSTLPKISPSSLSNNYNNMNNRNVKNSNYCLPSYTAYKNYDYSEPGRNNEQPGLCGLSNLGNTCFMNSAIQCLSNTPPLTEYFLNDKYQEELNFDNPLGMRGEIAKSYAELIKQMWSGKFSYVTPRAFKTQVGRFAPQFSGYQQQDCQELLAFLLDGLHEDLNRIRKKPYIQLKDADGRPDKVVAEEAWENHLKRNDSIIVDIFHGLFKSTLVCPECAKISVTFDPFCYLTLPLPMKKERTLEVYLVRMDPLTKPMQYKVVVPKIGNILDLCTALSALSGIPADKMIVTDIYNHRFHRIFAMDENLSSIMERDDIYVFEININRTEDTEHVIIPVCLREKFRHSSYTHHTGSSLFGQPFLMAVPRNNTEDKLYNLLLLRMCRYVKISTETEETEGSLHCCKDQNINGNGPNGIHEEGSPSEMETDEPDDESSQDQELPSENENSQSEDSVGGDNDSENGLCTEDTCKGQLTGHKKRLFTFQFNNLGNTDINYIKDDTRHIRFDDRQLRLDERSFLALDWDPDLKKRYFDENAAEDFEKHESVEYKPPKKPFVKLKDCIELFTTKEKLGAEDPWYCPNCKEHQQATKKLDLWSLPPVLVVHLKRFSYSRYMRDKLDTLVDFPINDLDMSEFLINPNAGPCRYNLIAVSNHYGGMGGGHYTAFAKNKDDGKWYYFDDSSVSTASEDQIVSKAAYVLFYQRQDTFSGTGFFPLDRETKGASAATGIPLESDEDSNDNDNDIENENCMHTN
Method in brief: as §1

[10] = molecular target: USP16 (UniProt Q9Y5T5)
Method in brief: as §1

Measured: log2 ratio of Biotin-Ahx-Ub-VS probe labelling

Chain of USP10 (Q14694 whole entry): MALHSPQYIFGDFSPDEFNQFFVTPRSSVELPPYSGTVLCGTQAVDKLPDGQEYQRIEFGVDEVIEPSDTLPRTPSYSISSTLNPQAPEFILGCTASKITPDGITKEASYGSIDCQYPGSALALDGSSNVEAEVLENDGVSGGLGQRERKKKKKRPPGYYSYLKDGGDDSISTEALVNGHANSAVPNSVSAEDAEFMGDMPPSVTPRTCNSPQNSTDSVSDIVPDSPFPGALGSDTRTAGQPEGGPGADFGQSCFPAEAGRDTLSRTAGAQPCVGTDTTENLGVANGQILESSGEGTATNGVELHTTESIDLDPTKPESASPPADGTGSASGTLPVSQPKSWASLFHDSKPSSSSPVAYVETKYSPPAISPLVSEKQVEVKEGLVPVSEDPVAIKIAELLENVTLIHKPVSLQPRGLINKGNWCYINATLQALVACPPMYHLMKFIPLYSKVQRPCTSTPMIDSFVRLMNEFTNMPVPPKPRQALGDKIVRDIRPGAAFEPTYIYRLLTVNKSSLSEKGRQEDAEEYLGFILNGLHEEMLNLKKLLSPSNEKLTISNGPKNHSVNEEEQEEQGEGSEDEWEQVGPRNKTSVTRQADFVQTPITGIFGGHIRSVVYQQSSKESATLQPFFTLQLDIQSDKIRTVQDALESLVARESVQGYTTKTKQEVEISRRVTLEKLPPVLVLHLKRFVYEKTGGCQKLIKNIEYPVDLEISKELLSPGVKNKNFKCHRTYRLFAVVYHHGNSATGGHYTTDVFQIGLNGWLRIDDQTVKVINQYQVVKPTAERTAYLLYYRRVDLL
Chain of USP16 (Q9Y5T5 whole entry, looked up): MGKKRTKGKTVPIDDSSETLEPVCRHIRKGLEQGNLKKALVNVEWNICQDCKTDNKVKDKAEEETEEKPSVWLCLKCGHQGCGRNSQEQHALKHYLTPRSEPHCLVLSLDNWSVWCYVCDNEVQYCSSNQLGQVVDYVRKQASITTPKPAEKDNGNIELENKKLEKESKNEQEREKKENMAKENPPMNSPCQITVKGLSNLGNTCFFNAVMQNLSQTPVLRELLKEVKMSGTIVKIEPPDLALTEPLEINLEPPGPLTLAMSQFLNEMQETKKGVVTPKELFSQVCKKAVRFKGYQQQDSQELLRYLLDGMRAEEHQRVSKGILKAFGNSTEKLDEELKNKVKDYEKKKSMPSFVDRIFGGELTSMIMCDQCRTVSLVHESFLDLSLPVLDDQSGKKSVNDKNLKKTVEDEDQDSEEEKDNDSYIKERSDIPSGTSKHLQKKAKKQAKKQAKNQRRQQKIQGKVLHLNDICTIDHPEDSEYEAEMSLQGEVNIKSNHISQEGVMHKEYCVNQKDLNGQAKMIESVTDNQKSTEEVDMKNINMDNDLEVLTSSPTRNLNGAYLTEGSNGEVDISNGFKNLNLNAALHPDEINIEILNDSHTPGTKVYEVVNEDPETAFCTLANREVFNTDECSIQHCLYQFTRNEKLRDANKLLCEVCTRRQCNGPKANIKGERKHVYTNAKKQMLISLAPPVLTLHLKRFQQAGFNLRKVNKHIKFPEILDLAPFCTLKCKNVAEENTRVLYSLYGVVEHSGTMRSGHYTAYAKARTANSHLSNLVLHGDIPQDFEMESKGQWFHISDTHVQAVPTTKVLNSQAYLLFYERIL
Chain of UCHL1 (P09936 whole entry, looked up): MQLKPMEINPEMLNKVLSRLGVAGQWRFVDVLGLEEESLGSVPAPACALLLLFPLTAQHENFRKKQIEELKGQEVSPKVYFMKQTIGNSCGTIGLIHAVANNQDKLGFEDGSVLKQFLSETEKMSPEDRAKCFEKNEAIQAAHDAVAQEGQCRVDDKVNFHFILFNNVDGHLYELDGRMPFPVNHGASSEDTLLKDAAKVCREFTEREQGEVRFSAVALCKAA

Cc1ccccc1OCC(=O)N1CCN(C(=O)CCl)CC1
active: [5] -1.52
inactive: [1] -0.157 | [2] -0.203 | [3] 0.281 | [4] 0.113 | [6] 0.461 | [7] -0.137 | [8] -0.173 | [9] -0.416 | [10] -0.973
